Results published in PubChem BioAssay AID1745853 (National Center for Advancing Translational Sciences (NCATS), 2022).
About 970 (3.9%) of roughly 25,000 compounds were called active. Roughly 8% stayed inconclusive and do not appear here. No rule for the calls is given here. Many of the other results were omitted from the sample, so actives are more common in it than they were.

Experiments:
Assay in all cases: Primary Screen for Target Class Profiling of Small Molecule Inhibitors of Methyltransferases
[1] = target: Catechol O-methyltransferase (Homo sapiens) (UniProt P21964); conditions: purified enzyme, MTase-Glo SAH luminescence; activity change, negative = inhibition: at 40 µM, stronger effect = lower value; outcome: 40 uM
Sequence of Catechol O-methyltransferase (Homo sapiens) (P21964 whole entry, looked up): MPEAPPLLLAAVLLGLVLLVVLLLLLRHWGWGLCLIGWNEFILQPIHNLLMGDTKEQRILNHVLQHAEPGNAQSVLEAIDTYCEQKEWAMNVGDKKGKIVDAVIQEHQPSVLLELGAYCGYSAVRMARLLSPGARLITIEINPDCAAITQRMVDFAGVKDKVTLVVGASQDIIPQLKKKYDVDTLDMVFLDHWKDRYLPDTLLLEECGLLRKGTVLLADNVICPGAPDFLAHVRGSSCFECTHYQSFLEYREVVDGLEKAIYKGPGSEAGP
Excerpt: (§1) PI: Matthew D. Hall Ph.D. and Quinlin M. Hanson Ph.D.
(§2) National Center for Advancing Translational Sciences (NCATS)
(§3) National Institute of Health (NIH), Rockville, MD
(§4) Target class profiling (TCP) is a chemical biology approach amenable to investigating understudied biological targets. TCP is achieved by developing a generalizable assay platform and applying it to screen a curated set of compound libraries against representative members of a target class. Small molecule methyltransferases (SMMTase) are a subclass of methyltransferase that act on metabolites to modulate signaling pathways, metabolize xenobiotics, or balance the available methyl pool. We screened four curated libraries totaling 27,574 unique compounds against the SMMTases nicotinamide N-methyltransferase (NNMT), phenylethanolamine N-methyltransferase (PNMT), histamine N-methyltransferase (HNMT), glycine N-methyltransferase (GNMT), catechol O-methyltransferase (COMT), and guanidinoacetate N-methyltransferase (GAMT). The data generated by this TCP can be leveraged for informed tool molecule development. For example, in the associated publication we identified a chemotype of HNMT-selective inhibitors. Additionally, we identified a putative SMMTase-selective inhibitor with potential as a tool molecule for studying broader methyltransferase biology.
(§5) High-through put screening assays were developed at the National Center for Advancing Translational Science (NCATS) for the enzymes NNMT, PNMT, HNMT, GNMT, COMT, and GAMT. Enzymatic activity was measured as a function of SAM cofactor conversion using the MTase Glo kit (Promega) for all enzymes. All assays were performed in 1536-well format with substrates and SAM concentrations at KM values. Enzyme concentration and assay timing were optimized for 10-20% SAM conversion. Initial screening of 27,574 compounds was done as single-point assays using the highest compound concentration (40 uM). […] These compounds were replated in 11-point dose response and assayed against NNMT, PNMT, HNMT, GNMT, COMT, GAMT, and a counter-assay. The IC50 and efficacy (maximal response) values were determined for each dose-response curve. These values are also accounted for in the area under the curve (AUC) values.
(§6) PROTOCOL TABLE (as described by Inglese J, Shamu CE and Guy RK. 2007)
(§7) SEQUENCE No. (e.g., 1, 2, 3, etc.); […] (e.g., Cells, Incubation, Reagent, etc.); VALUE; DESCRIPTION.
(§8) 1; Reagent; 2 uL; SMMTase Enzyme (2x) in reaction buffer, columns 1- 48.
(§9) 2; Reagent; 1 uL; SAM (4x) in reaction buffer, columns 1-48.
(§10) 3; Controls; 23 nL; DMSO in column 4; sinefungin in DMSO (0 uM - 40 uM) in 7-point 1:2 dilution series (n = 2) in column 2.
(§11) 4; Compounds; 23 nL; Columns 5-48.
(§12) 5; Reagent; 1 uL; Substrate (4x) in reaction buffer, columns 2-48.
(§13) 6; Time; 20-30 min; Incubation.
(§14) 7; Reagent; 1 uL; MTase-Glo reagent (5X), columns 1-48.
(§15) 8; Time; 30 min; Incubation.
(§16) 9; Reagent; 5 uL; MTase-Glo Detection reagent, columns 1-48.
(§17) 10; Time; 30 min; Incubation, luminescence evolution.
(§18) 11; Detection; Luminescence; ViewLux uHTS Microplate Imager (PerkinElmer).
(§19) NOTES (numbers refer to Sequence numbers above)
(§20) 1, 2, 5. White Medium Binding Greiner 1536-well plates (Cat #789175-F, Greiner Bio-One, Monroe, NC); Reaction buffer: 50 mM Tris, pH 8.0, 3 mM MgCl2, 1 mM EDTA, 50 mM NaCl, 1 mM DTT, and 0.1 mg/mL BSA. Evaporation was prevented by covering assay plates with metal lids containing holes to allow gas diffusion.
(§21) 1. Six SMMTase were profiled: HNMT, GNMT, PNMT, COMT, NNMT, GAMT
(§22) 5. The corresponding substrate was used for each enzyme: HNMT - 5.3 uM Histamine; GNMT - >500 uM Glycine; PNMT - 16.2 uM Norephinephrine; COMT - 13.7 uM Norephinephrine; NNMT - 3.8 uM Nicotinamide; GAMT - 2.5 uM Guanidinoacetate.6, 8, 10. Room temperature
(§23) 6. Final reaction conditions: 10 nM COMT, 5 uM SAM, 15 uM norepinephrine, 50 mM Tris, pH 8.0, 3 mM MgCl2, 1 mM EDTA, 50 mM NaCl, 1 mM DTT, and 0.1 mg/mL BSA; refer to tables 2 and S1 for specific timing.
8. […]

[2] = target: Glycine N-methyltransferase (Homo sapiens) (UniProt Q14749); conditions: purified enzyme, MTase-Glo SAH luminescence; measured here: GNMT inhibition; at 40 µM; stronger effect = lower value
Sequence of Glycine N-methyltransferase (Homo sapiens) (Q14749 whole entry, looked up): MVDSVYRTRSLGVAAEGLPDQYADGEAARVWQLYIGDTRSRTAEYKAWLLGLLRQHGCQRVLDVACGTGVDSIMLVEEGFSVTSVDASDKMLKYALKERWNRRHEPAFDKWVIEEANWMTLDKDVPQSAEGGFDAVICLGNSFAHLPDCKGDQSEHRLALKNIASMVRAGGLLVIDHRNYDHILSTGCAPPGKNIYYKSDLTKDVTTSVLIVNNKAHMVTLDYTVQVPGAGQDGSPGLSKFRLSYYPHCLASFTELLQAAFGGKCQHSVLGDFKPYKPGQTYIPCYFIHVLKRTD
Excerpt: as §1, §2, §3, §4, §5, §6, §7, §8, §9, §10, §11, §12, §13, §14, §15, §16, §17, §18, §19, §20, §21, §22, §23
8. […]

[3] = target: Guanidinoacetate N-methyltransferase (Homo sapiens) (UniProt Q14353); conditions: purified enzyme, MTase-Glo SAH luminescence; measured here: GAMT inhibition; at 40 µM; stronger effect = lower value
Excerpt: as §1, §2, §3, §4, §5, §6, §7, §8, §9, §10, §11, §12, §13, §14, §15, §16, §17, §18, §19, §20, §21, §22, §23
8. […]

[4] = target: Histamine N-methyltransferase (Homo sapiens) (UniProt P50135); conditions: purified enzyme, MTase-Glo SAH luminescence; measured here: HNMT inhibition; at 40 µM; stronger effect = lower value
Sequence of Histamine N-methyltransferase (Homo sapiens) (P50135 whole entry, looked up): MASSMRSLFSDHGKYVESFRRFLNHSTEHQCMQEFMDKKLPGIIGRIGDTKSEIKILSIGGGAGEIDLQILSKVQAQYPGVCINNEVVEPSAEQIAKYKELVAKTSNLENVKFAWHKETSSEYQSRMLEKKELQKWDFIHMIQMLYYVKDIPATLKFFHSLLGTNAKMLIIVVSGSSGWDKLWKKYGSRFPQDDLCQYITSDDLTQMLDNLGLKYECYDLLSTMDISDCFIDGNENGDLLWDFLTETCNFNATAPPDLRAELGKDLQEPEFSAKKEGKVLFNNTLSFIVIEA
Excerpt: as §1, §2, §3, §4, §5, §6, §7, §8, §9, §10, §11, §12, §13, §14, §15, §16, §17, §18, §19, §20, §21, §22, §23
8. […]

[5] = target: Nicotinamide N-methyltransferase (Homo sapiens) (UniProt P40261); conditions: purified enzyme, MTase-Glo SAH luminescence; measured here: NNMT inhibition; at 40 µM; stronger effect = lower value
Sequence of Nicotinamide N-methyltransferase (Homo sapiens) (P40261 whole entry, looked up): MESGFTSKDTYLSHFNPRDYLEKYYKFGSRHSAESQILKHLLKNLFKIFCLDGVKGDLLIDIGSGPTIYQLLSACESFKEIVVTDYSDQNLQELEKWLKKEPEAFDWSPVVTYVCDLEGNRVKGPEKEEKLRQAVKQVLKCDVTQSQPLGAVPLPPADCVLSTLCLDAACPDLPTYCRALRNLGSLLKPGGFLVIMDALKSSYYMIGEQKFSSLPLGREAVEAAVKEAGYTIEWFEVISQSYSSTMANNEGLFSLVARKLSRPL
Excerpt: as §1, §2, §3, §4, §5, §6, §7, §8, §9, §10, §11, §12, §13, §14, §15, §16, §17, §18, §19, §20, §21, §22, §23
8. […]

[6] = target: Phenylethanolamine N-methyltransferase (Homo sapiens) (UniProt P11086); conditions: purified enzyme, MTase-Glo SAH luminescence; measured here: PNMT inhibition; at 40 µM; stronger effect = lower value
Sequence of Phenylethanolamine N-methyltransferase (Homo sapiens) (P11086 whole entry, looked up): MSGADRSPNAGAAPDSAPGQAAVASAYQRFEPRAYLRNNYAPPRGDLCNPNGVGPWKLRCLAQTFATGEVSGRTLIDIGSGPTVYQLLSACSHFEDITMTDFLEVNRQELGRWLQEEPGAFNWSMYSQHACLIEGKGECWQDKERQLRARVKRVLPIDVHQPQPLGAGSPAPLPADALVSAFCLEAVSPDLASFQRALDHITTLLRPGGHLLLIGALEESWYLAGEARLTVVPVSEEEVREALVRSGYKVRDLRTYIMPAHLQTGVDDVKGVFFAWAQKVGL
Excerpt: as §1, §2, §3, §4, §5, §6, §7, §8, §9, §10, §11, §12, §13, §14, §15, §16, §17, §18, §19, §20, §21, §22, §23
8. […]
% is scaled to controls: 0 for no effect and ±100 for the full control effect.

| Compound | activity change, negative = inhibition [1] | activity change, negative = inhibition [2] | activity change, negative = inhibition [3] | activity change, negative = inhibition [4] | activity change, negative = inhibition [5] | activity change, negative = inhibition [6] |
| --- | --- | --- | --- | --- | --- | --- |
| CC(F)(F)CN1CCOc2c(nn(-c3ccccc3Cl)c2-c2ccc(Cl)cc2)C1=O | -4.89% (active) | -72.3% | -2.43% | -6.67% | -49.1% | -14.4% |
| COc1ccc(C(=O)N2CCC3(CC2)CCC(O)(CN(C)C)CC3)cc1OC | 2.82% (inactive) | -0.206% | -1.89% | -18.9% | -5.54% | -1.06% |
| Cc1ccc(C)c(Cn2nc3n(C)c(=O)c4ccc(C(=O)NC5CCCCC5)cc4n3c2=O)c1 | 4.71% (inactive) | -4.89% | 0.055% | 2.18% | 5.92% | 6.36% |
| CCOc1ccc(CNC(=O)c2ncn3c2C(=O)N(C2CC2)C(C)(C(=O)NCc2ccccc2Cl)C3)cc1 (stereo not drawn) | 11.3% (inactive) | 1.47% | 2.43% | 7.45% | 1.94% | 7.97% |
| CC1(C)[C@H](Cc2cc(-c3ccccc3)on2)C[C@@H]1NCC1CC1 | -5.01% (active) | -5.31% | -6% | -40.7% | -19.5% | -50.1% |
| CC(C)CCN1CC2(CCCN(C(=O)c3ccn(C)c(=O)c3)C2)CCC1=O (stereo not drawn) | -31.2% (active) | -57.8% | -45.1% | -13.3% | -17.7% | -27% |
| CCCNC(=O)Cn1ccc2cc(S(=O)(=O)N3CCCCC3)ccc21 | 4.84% (inactive) | 9.68% | 1.89% | 7.8% | 9.14% | 4.01% |
| FC(F)(F)c1cccc(C2=NOC3(CCCN(CC4CCCCC4)C3)C2)c1 (stereo not drawn) | -1.26% (inactive) | -2.05% | 2.98% | 1.38% | -6.62% | 6.26% |
| CCCn1c(=O)c2ccc(C(=O)NC(C)CC)cc2n2c(=O)n(CC(=O)Nc3ccccc3)nc12 (stereo not drawn) | -0.37% (inactive) | 0.266% | 3.33% | 0.842% | -0.601% | 3.03% |
| CCCS(=O)(=O)N1CCCC(Cc2noc(-c3cnccn3)n2)C1 (stereo not drawn) | -2.88% (inactive) | -4% | -4.91% | -0.21% | -5.94% | -4.02% |
| CCc1ccc(NS(=O)(=O)c2cc3c(cc2C)n(C)c(=O)n3C)cc1 | 6.7% (inactive) | 2.79% | 0% | 1.74% | -13.9% | -1.81% |
| COc1ccc(CN2C(=O)c3cc4sccc4n3CC2(C)C(=O)NC2CCCCC2)cc1 (stereo not drawn) | -1.71% (inactive) | -4.01% | 4.64% | 0.743% | 0.231% | -2.93% |
| COc1ccccc1N1CCN(C(=O)C[C@@H]2C[C@@H](C(C)C)[C@H](CO)C=C2C)CC1 | -4.58% (inactive) | -5.78% | -7.59% | -2.03% | -11.8% | 3.34% |
| CC1(C(=O)NC2CCCCC2)Cn2c(ccc2-c2ccccc2)C(=O)N1CCC1=CCCCC1 (stereo not drawn) | 6.36% (inactive) | 9.19% | 0.753% | 8.84% | 8.48% | 6.08% |
| O=C(c1ccc(C(F)(F)F)cc1)N1CCC2(COc3ccncc3[S+](=O)([O-])N2)C1 (stereo not drawn) | -0.613% (inactive) | -4.6% | -3.02% | -0.962% | -5.7% | -0.429% |
| CC(C)(C)c1ccc(C(=O)Nc2cc(Cl)c(Br)cc2C(=O)O)cc1 | -7.23% (active) | -49.9% | -17.8% | -39.8% | -69% | -27.1% |
| COCCn1c2c(c(=O)n1-c1ccccc1)CCN(Cc1cccc(C#N)c1)C2 | -2.46% (inactive) | -6.45% | -6.81% | -9.66% | -7.68% | -4.57% |
| Cc1c(NS(=O)(=O)c2cccc3c2C(=O)c2ccccc2C3=O)c(=O)n(-c2ccccc2)n1C | -6.91% (inactive) | -20.9% | 3.01% | -5.26% | -8.5% | -27% |
| CCCN1C(=O)c2c(C(=O)NCCc3ccco3)ncn2CC1(C)C(=O)NCc1ccc(C)cc1 (stereo not drawn) | 7.22% (inactive) | 0.693% | 0.268% | 5.09% | 4.66% | 9% |
| CCOc1ccc(NC(=O)N2Cc3c(sc4c3CCCC4)-n3cccc3C2c2ccc(C)cc2)cc1 (stereo not drawn) | -4.77% (inactive) | -7.14% | -5.05% | -0.466% | -12.8% | -3.68% |
| Cc1nonc1OCCn1ccnc1-c1cn(C2CCNCC2)nn1 | 0.411% (inactive) | -2.5% | -0.534% | -2.48% | -2.16% | -1.03% |
| COc1ccccc1CN1C(=O)c2cc3sccc3n2CC1(C)C(=O)NC1CCCC(C)C1C (stereo not drawn) | 4.18% (inactive) | 1.88% | 0% | 3.67% | -3.12% | 1.29% |
| CC1CCCC(NC(=O)C2(C)Cn3c(nc4ccccc43)C(=O)N2Cc2ccc(Cl)cc2)C1C (stereo not drawn) | 1.59% (inactive) | -0.93% | 1.75% | 0.57% | 2.43% | -2.27% |
